PMC12820563, “FoxP3 forms a head-to-head dimer in vivo and stabilizes its multimerization on adjacent microsatellites”
Whole data set: some 16,000 sequences, median “rpm ratio (pull-down/input)” near 0.94, cut for the highest 2% near 1.7. What follows is part of a selection rich in the highest values, with near analogues and random picks from the rest.

biological target: T1, MBP-FoxP1dN (Mus musculus, UniProt P58462 326-579); assay: PD-seq (MBP pull-down with sequencing); 20 mM Tris-HCl pH 7.5, 100 mM NaCl, 1.5 mM MgCl2, 0.4 uM protein, 0.1 uM dsDNA library, 30 min, room temperature, amylose pull-down; high values mean tight binding; conditions: protein: recombinant; tags: His6-MBP; chain copies: 2; dsDNA, one strand shown
T1 sequence: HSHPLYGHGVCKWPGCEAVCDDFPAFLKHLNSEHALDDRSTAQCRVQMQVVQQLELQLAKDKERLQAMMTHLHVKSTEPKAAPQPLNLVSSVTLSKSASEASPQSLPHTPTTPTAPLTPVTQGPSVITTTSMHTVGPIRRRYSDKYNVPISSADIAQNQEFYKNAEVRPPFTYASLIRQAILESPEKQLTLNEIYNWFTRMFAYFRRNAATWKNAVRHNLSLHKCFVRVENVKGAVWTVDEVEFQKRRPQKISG
Method in brief: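 His6-MBP-tagged mouse FoxP3 or FoxP1 fragment lacking the N-terminus, expressed in E. coli, was mixed at 0.4 µM with 0.1 µM Klenow-filled double-stranded degenerate DNA library. Incubation was 30 min at room temperature in Tris pH 7.5 buffer with NaCl and MgCl2. Complexes were caught on amylose resin and washed three times; DNA was released with proteinase K, PCR-barcoded and Illumina-sequenced. Binding is reads-per-million enrichment, pull-down over input, with replicates pooled.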

Sequence | binding signal
GATGATTGTTCTCCCAGCTGATGAATTAAGGGTTTCGAGTAAACAAATTTTCCTAATCTTTCTGTTCAAGCGCCATCTAC | 0.875 RPM ratio (pull-down/input)
GATGATTGTTCTCCCAGCTGATGAATTTATGACCTCGAGTAAACAAATTTTCCTAATCTTTCTGTTCAAGCGCCATCTAC | 0.986 RPM ratio (pull-down/input)
GATGATTGTTCTCCCAGCTGATGAATTGTTTCTTTCGAGTAAACAAATTTTCCTAATCTTTCTGTTCAAGCGCCATCTAC | 1.58 RPM ratio (pull-down/input)
GATGATTGTTCTCCCAGCTGATGAATTGGTGTGGTCGAGTAAACAAATTTTCCTAATCTTTCTGTTCAAGCGCCATCTAC | 1.04 RPM ratio (pull-down/input)
GATGATTGTTCTCCCAGCTGATGAATTATTCCTGTCGAGTAAACAAATTTTCCTAATCTTTCTGTTCAAGCGCCATCTAC | 0.964 RPM ratio (pull-down/input)
GATGATTGTTCTCCCAGCTGATGAATTTTGAAAATCGAGTAAACAAATTTTCCTAATCTTTCTGTTCAAGCGCCATCTAC | 1.14 RPM ratio (pull-down/input)
GATGATTGTTCTCCCAGCTGATGAATTAGACCTTTCGAGTAAACAAATTTTCCTAATCTTTCTGTTCAAGCGCCATCTAC | 0.881 RPM ratio (pull-down/input)
GATGATTGTTCTCCCAGCTGATGAATTCTCGCGCTCGAGTAAACAAATTTTCCTAATCTTTCTGTTCAAGCGCCATCTAC | 0.835 RPM ratio (pull-down/input)
GATGATTGTTCTCCCAGCTGATGAATTCGGACCGTCGAGTAAACAAATTTTCCTAATCTTTCTGTTCAAGCGCCATCTAC | 0.773 RPM ratio (pull-down/input)
GATGATTGTTCTCCCAGCTGATGAATTGACCTTCTCGAGTAAACAAATTTTCCTAATCTTTCTGTTCAAGCGCCATCTAC | 0.921 RPM ratio (pull-down/input)
GATGATTGTTCTCCCAGCTGATGAATTTGTATTTTCGAGTAAACAAATTTTCCTAATCTTTCTGTTCAAGCGCCATCTAC | 2.62 RPM ratio (pull-down/input)
GATGATTGTTCTCCCAGCTGATGAATTTCCTATGTCGAGTAAACAAATTTTCCTAATCTTTCTGTTCAAGCGCCATCTAC | 0.811 RPM ratio (pull-down/input)
GATGATTGTTCTCCCAGCTGATGAATTAAATATGTCGAGTAAACAAATTTTCCTAATCTTTCTGTTCAAGCGCCATCTAC | 1.07 RPM ratio (pull-down/input)
GATGATTGTTCTCCCAGCTGATGAATTATTTATCTCGAGTAAACAAATTTTCCTAATCTTTCTGTTCAAGCGCCATCTAC | 1.76 RPM ratio (pull-down/input)
GATGATTGTTCTCCCAGCTGATGAATTCTGTACTTCGAGTAAACAAATTTTCCTAATCTTTCTGTTCAAGCGCCATCTAC | 0.932 RPM ratio (pull-down/input)
GATGATTGTTCTCCCAGCTGATGAATTTTGTTTCTCGAGTAAACAAATTTTCCTAATCTTTCTGTTCAAGCGCCATCTAC | 1.71 RPM ratio (pull-down/input)
GATGATTGTTCTCCCAGCTGATGAATTTTTGCTTTCGAGTAAACAAATTTTCCTAATCTTTCTGTTCAAGCGCCATCTAC | 1.83 RPM ratio (pull-down/input)
GATGATTGTTCTCCCAGCTGATGAATTATGTTTTTCGAGTAAACAAATTTTCCTAATCTTTCTGTTCAAGCGCCATCTAC | 2.19 RPM ratio (pull-down/input)
GATGATTGTTCTCCCAGCTGATGAATTCTTTTGATCGAGTAAACAAATTTTCCTAATCTTTCTGTTCAAGCGCCATCTAC | 0.969 RPM ratio (pull-down/input)
GATGATTGTTCTCCCAGCTGATGAATTTCCGAGATCGAGTAAACAAATTTTCCTAATCTTTCTGTTCAAGCGCCATCTAC | 0.797 RPM ratio (pull-down/input)
GATGATTGTTCTCCCAGCTGATGAATTCACGACCTCGAGTAAACAAATTTTCCTAATCTTTCTGTTCAAGCGCCATCTAC | 0.767 RPM ratio (pull-down/input)
GATGATTGTTCTCCCAGCTGATGAATTCTATACATCGAGTAAACAAATTTTCCTAATCTTTCTGTTCAAGCGCCATCTAC | 1.08 RPM ratio (pull-down/input)
GATGATTGTTCTCCCAGCTGATGAATTTATAATATCGAGTAAACAAATTTTCCTAATCTTTCTGTTCAAGCGCCATCTAC | 1.31 RPM ratio (pull-down/input)
